Rows were chosen to be rich in hits. Some 2% of all compounds tested hit in one or more screens of this group.
Gli-Sufu block = blocks Gli-Sufu signaling in a luciferase reporter; Sufu-KO-LIGHT fibroblasts, Gli luciferase reporter luminescence; inhibition, % at 5 µM; actives 0.74% (n = 340,000); AID 588413;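 active = inhibition above about 55%, limit read from the data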
GalR3 antag = blocks the human galanin receptor 3 | inhibition, % at 3 µM | O60755 | actives 0.44% (n = 360,000) | HEK293 GalR3-CNG cAMP membrane potential fluorescence; galR3 body fused to GalR1 C-terminus | AID 651719;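 active = inhibition above the screen-wide average plus 3 SD, cut at about 13% in these data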;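 note: forskolin and galanin both at EC90 stimulate the cells; cAMP rise reported by CNG channel membrane potential dye signal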
Target sequence (O60755 1-299 limits assumed): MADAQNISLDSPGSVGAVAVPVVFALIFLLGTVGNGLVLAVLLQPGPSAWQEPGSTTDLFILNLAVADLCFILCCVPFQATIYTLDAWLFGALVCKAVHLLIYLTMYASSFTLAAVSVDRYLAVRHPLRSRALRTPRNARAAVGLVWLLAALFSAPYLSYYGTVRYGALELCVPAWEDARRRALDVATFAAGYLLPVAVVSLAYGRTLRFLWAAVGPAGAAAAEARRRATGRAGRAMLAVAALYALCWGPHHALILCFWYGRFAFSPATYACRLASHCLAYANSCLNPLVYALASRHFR
Jurkat NFkB inh = inhibitors of the PMA/ionomycin-induced NF-kB reporter in Jurkat cells | PMA/ionomycin-induced NF-kB luciferase reporter, luminescence | inhibition, % at 4 µM | actives 0.53% (n = 330,000); in the data active = inhibition above about 50%
697 NFkB inh = lowers PMA/ionomycin-induced NF-kB signal in 697 B cells; 697 B-cell NF-kB luciferase reporter, 16 h; inhibition, % at 4 µM; actives 0.33% (n = 330,000); AID 435022; in the data active = inhibition above about 35%
COUP-TFII inh = inhibitors of human COUP-TFII (NR2F2); inhibition, % at 8.6 µM; P24468; AID 686940; actives 0.7% (n = 370,000); HEK293T NGFI-A luciferase reporter, luminescence;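 active = inhibition above a per-plate cutoff, mean inhibition of test wells between control levels plus 3 SD, cut at about 38% in these data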;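 note: cells cotransfected with COUP-TFII expression vector driving the NGFI-A reporter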
Target sequence (P24468 whole entry, looked up): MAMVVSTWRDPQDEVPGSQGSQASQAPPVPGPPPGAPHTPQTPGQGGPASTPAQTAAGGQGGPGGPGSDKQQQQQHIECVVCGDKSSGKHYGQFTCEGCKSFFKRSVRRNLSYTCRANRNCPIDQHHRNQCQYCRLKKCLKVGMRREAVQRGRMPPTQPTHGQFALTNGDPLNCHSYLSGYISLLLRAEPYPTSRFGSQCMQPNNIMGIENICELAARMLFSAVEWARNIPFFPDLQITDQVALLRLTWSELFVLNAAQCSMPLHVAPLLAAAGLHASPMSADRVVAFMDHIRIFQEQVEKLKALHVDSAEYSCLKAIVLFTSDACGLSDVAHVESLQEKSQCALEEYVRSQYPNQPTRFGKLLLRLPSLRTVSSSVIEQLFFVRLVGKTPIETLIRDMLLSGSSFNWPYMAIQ
Jurkat NFkB conf = lowers PMA/ionomycin-induced NF-kB signal in Jurkat cells; shares compounds with Jurkat NFkB inh; Jurkat NF-kB luciferase, 16 h; inhibition, % at 4 µM; actives 27% (n = 2,700); AID 435020;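 active = inhibition reaching about 45% at 4 µM in either replicate, limit read from the data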
697 NFkB conf = lowers PMA/ionomycin-induced NF-kB signal in 697 B cells; shares compounds with 697 NFkB inh; 697 B-cell NF-kB luciferase, 16 h; inhibition, % at 4 µM; actives 35% (n = 2,000); AID 449746; in the data active = inhibition mostly above about 28%, no sharp cut-off; inactive = mostly below about 22%
Gli antag conf = Gli-SUFU antagonism confirmation, single concentration. inhibition, % at 5 µM. shares compounds with Gli-Sufu block. actives 40% (n = 2,500). Sufu-KO-LIGHT cells, Gli luciferase reporter, luminescence;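 active = mean inhibition at 5 µM reaching about 45%, limit read from the data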
Gli cytotox = cytotoxicity counter-screen for Gli-SUFU antagonists. shares compounds with Gli-Sufu block. actives 32% (n = 2,500). AID 651994. Sufu-KO-LIGHT cells cytotoxicity, ATP luminescence. cytotoxicity, % at 5 µM;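 active = mean cytotoxicity at 5 µM above about 25%, limit read from the data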;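 note: cells exposed to compound overnight for roughly 16 to 18 hours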
Wnt3a counter = Wnt3a reporter inhibition counter-screen | Wnt-LIGHT cells, Wnt3a-driven luciferase reporter, luminescence | inhibition, % at 6.25 µM | shares compounds with Gli-Sufu block | actives 20% (n = 2,500);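 active = mean inhibition above about 25%, limit read from the data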
GalR3 conf = GalR3 (human) antagonism, confirmation | HEK293 GalR3 CNG cAMP biosensor, membrane potential fluorescence; galR3 fused to GalR1 carboxy tail; challenged with forskolin and galanin at EC90 | inhibition, % at 3 µM | shares compounds with GalR3 antag | AID 652245 | actives 59% (n = 1,600);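 active = inhibition above the primary screen's cutoff, the mean inhibition of all screened compounds plus 3 SD, cut at about 13% in these data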
CNG parental = acts as nonspecific agonist in parental HEK-CNG cells; activation, % at 3 µM; actives 10% (n = 1,600); HEK293-CNG parental cells, cAMP membrane potential fluorescence; normalised: DMSO wells 0%, forskolin wells 100%; AID 652268; shares compounds with GalR3 antag; in the data active = activation above about 1.3%
VP16 Luc counter = inhibits VP16 reporter, flagging COUP-TFII antagonist hits; shares compounds with COUP-TFII inh; HEK293 Gal4-VP16 luciferase reporter, luminescence; inhibition, % at 8.5 µM; actives 25% (n = 2,500); AID 687007; in the data active = inhibition above about 13%
COUP-TFII conf = confirmation of human COUP-TFII (NR2F2) inhibitors. actives 45% (n = 2,500). HEK293 NGFI-A luciferase reporter, luminescence. inhibition, % at 8.5 µM. AID 687008. shares compounds with COUP-TFII inh;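 active = mean inhibition over three repeats above a set limit taken from the earlier primary screen, cut at about 38% in these data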
Each line names hits and unclear results; the compound was inactive in the other large screens (follow-up assays come after a bar, where shown).

O=C(N1CCCCCC1)N1CC1	none (no result: Jurkat NFkB inh, 697 NFkB inh)
CCCCn1c(O)c(C(CC)=NC(C)c2ccccc2)c(=O)[nH]c1=O (stereo not given)	none
Cc1cc(N2CCNC[C@@H]2C)ccc1N1CC[C@@H](O)C1	none (no result: Gli-Sufu block, Jurkat NFkB inh, 697 NFkB inh)
Cc1nc2cc(-c3cccc(F)c3)nn2c(C)c1CCC(=O)N1CCC2(CC1)OCCO2	697 NFkB inh 36 | 697 NFkB conf 36
O=C(NN=Cc1ccc(N(CCCl)CCCl)cc1)c1cc(=O)[nH]c(=O)[nH]1	none (no result: Jurkat NFkB inh, 697 NFkB inh)
Cc1cc(N=Nc2ccccc2C)ccc1N	none | 697 NFkB conf inactive
CC(=O)OC1CC[C@]2(C#N)[C@H]3CC[C@]4(C)[C@H](C5C=CC(=O)O5)CCC4(O)C3CCC2(O)C1 (stereo not given in full)	GalR3 antag 26 | 697 NFkB conf inactive | GalR3 conf 22 | CNG parental 1.8
Cc1ncc(CN2CCCC(C(=O)c3ccc(C(C)(C)C)cc3)C2)s1 (stereo not given)	none | Gli antag conf inactive | Gli cytotox inactive | Wnt3a counter inactive
CCc1cc(OC)c(CCN)cc1OC	none (no result: Gli-Sufu block, Jurkat NFkB inh, 697 NFkB inh)
O=C1NC(=S)N(c2ccccc2)C(=O)/C1=C/c1ccco1	none
CC(=O)NC(Cc1ccc(N(CCCl)CCCl)cc1)C(=O)NCC(=O)NCC(=O)O (stereo not given)	none | Gli antag conf inactive | Gli cytotox inactive | Wnt3a counter inactive
Cc1cc(C)cc(N2C(=O)NC(=O)/C(=C\c3cccn3-c3ccccc3)C2=O)c1	697 NFkB inh 53 | 697 NFkB conf 61
COC(=O)C(C)Oc1cc(C)cc2oc(=O)c3c(c12)CCC3 (stereo not given)	697 NFkB inh 36 | 697 NFkB conf 55
CC(=O)OC[C@]12CCC(C)=C[C@H]1O[C@@H]1[C@H](O)[C@@H](OC(C)=O)[C@@]2(C)[C@]12CO2	Gli-Sufu block 92, Jurkat NFkB inh 97, 697 NFkB inh 98, COUP-TFII inh 91 | Jurkat NFkB conf 99 | 697 NFkB conf 94 | VP16 Luc counter 18 | COUP-TFII conf 90
N/C(=N\N=C\c1ccc(O)cc1O)N[N+](=O)[O-]	Gli-Sufu block 55 | Gli antag conf inactive | Gli cytotox inactive | Wnt3a counter 42
CCOP(=O)(CCP(=O)(OCC)OCC)OCC.C[CH2][Sn]([Cl])([Cl])[CH2]C	Gli-Sufu block 63 (no result: Jurkat NFkB inh, 697 NFkB inh) | Gli antag conf 63 | Gli cytotox inactive | Wnt3a counter inactive
N#Cc1ccc2nc(-c3ccc(CN4CCC(n5c(=O)[nH]c6cc(Cl)ccc65)CC4)cc3)c(-c3ccccc3)nc2c1	none (no result: Gli-Sufu block, Jurkat NFkB inh, 697 NFkB inh)
COc1cc(O)c2c(c1)/C=C/C[C@H](O)[C@H](O)[C@@H](O)/C=C/C[C@H](C)OC2=O	none (no result: Gli-Sufu block, GalR3 antag, Jurkat NFkB inh, 697 NFkB inh)
CCOc1cccc(N2C(=O)/C(=C/c3ccco3)C(=O)NC2=S)c1	Gli-Sufu block 55 | Gli antag conf inactive | Gli cytotox inactive | Wnt3a counter inactive
Cc1c(N=Cc2c(O)n(CCc3ccccc3)c(=O)[nH]c2=O)c(=O)n(-c2ccccc2)n1C	none
CC(=O)NCCc1c[nH]c2ccccc12	none
C=CCn1c(O)c(C(CC)=NC(C)c2ccccc2)c(=O)[nH]c1=O (stereo not given)	697 NFkB inh 61 | 697 NFkB conf 39
Cc1cccc(C)c1-n1nnnc1C(CCc1ccccc1)N1CCC(n2c(=O)[nH]c3ccccc32)CC1 (stereo not given)	none (no result: Gli-Sufu block, Jurkat NFkB inh, 697 NFkB inh)
Cc1c(N=Cc2c(O)n(Cc3ccc(F)cc3)c(=O)[nH]c2=O)c(=O)n(-c2ccccc2)n1C	Gli-Sufu block 63 | Gli antag conf inactive | Gli cytotox inactive | Wnt3a counter inactive
CN(C)c1ccc(C(=O)N/N=C/C23CC[C@@H](O)CC2(O)CC[C@@H]2[C@@H]3CCC3(C)C(C4=CC(=O)OC4)CCC23O)cc1 (stereo not given in full)	GalR3 antag 42 | 697 NFkB conf inactive | GalR3 conf 38 | CNG parental 1.4
CN1C2(C)c3ccccc3C1(c1ccccc1)c1ccccc12	none (no result: Gli-Sufu block, Jurkat NFkB inh, 697 NFkB inh)
CCOP(=O)(OCC)C(O)c1cccc([N+](=O)[O-])c1 (stereo not given)	Gli-Sufu block 58 | Gli antag conf inactive | Gli cytotox 25 | Wnt3a counter inactive
O=C(O)C(Cc1cnc[nH]1)NS(=O)(=O)c1ccc(Br)cc1 (stereo not given)	none
CN1OC[C@@H]2CN3C4(C[C@@H]21)c1ccccc1C3(c1ccccc1)c1ccccc14	none (no result: Gli-Sufu block, Jurkat NFkB inh, 697 NFkB inh)
N=c1c2c(n(Cc3ccc(Cl)cc3Cl)c3c1CCC3)CCCC2	697 NFkB inh 68 (no result: GalR3 antag, COUP-TFII inh) | 697 NFkB conf 33
CN1CC[C@@H]2CN[C@H](c3ccccc3Br)C[C@@H]21	none (no result: Gli-Sufu block, Jurkat NFkB inh, 697 NFkB inh)
CN(C)P(=O)(C(Cl)=C(N1CCCCC1)N1CCCCC1)N(C)C	697 NFkB inh 41 | 697 NFkB conf inactive
O=C(NC1CCCCC1)N1Cc2ccc(Br)cc2-n2nncc2C1	none (no result: Gli-Sufu block, Jurkat NFkB inh, 697 NFkB inh)
COc1ccc(C(=O)C2CCCN(Cc3cnc(C)s3)C2)cc1OC (stereo not given)	none
C1=C(c2c[nH]c3ccccc23)CCN(Cc2ccccc2)C1	Gli-Sufu block 55 | Gli antag conf inactive | Gli cytotox inactive | Wnt3a counter inactive

Assay outcomes as filed in PubChem.
